Consider 70 molecules from PubChem BioAssay AID623868 (Vanderbilt High Throughput Screening Facility, 2012).

The whole screen tested about 2,100 compounds, of which about 760 (36%) were called active.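 The calls were made as follows: active = thallium-flux fluorescence traces judged by eye to show enhanced or reduced glutamate response, manual score 1 or -1, so both directions (some results past the limit were not filed as active); inactive = the rest, including fluorescent or raised-baseline compounds.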 A selection follows.

A short description of this assay: thallium influx changes without GIRK channels – cell-based, HEK-293 rmGlu8, no GIRK, thallium flux, counter-screen for GIRK activator project, confirmation (AID 623868).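 Also: extra codes mark interference with 3 for fluorescent and 4 for baseline rise.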 Conditions: thallium flux fluorescence, at 10 µM, actives lie on both sides, codes: 1 enhancer, -1 blocker, 0 none, thallium stimulus containing EC20 glutamate.
Consider `O=C(Nc1cc(Cl)ccc1Oc1ccccc1)c1ccccc1F`, for which the manual score is 0 (inactive). For the molecule `O=C(CC(=O)c1cc(Cl)ccc1O)c1ccccc1`, the manual score is 1 (active). The figure for `S=C1NC2=C(CCCC2)C2(CCCCC2)N1` is 0 (inactive); for `O=C(N/N=C1\CCCc2ccccc21)c1ccc([N+](=O)[O-])cc1` it is 1 (active).

Regarding `Cc1cccc(NC(=S)NC(=O)c2cccs2)n1`, the manual score was 1 (active). In the case of `O=C(Nc1ncc(Br)s1)C(Cc1ccccc1)n1cccc1` (stereo not given) it was 1 (active); in that of `Cc1cc(C(F)(F)F)c2c(=O)[nH]c(=O)n(Cc3ccccc3)c2n1`, 0 (inactive). The figure for `CON(c1nc(Cl)nc(N(C)C)n1)S(=O)(=O)c1ccccc1Cl` is 0 (inactive); for `CC(C)(C)C(=O)Nc1nc2c(s1)COc1ccccc1-2` it is -0.5 (inactive). Take `COC(=O)[C@H](Cc1ccccc1)NC(=O)NCCC1=CCCCC1`: the manual score was 0 (inactive). The figure for `Cc1ccc(C2CC2C(=O)NNC(=S)Nc2ccc(Cl)cc2)cc1` (stereo not given) is 0.5 (inactive); for `CCC(C)(C)NC(=O)C(c1ccc(F)cc1)N(Cc1ccco1)C(=O)c1cnccn1` (stereo not given) it is 0 (inactive).

On to `Cc1[nH]n(-c2ccccc2)c(=O)c1/C=N/c1ccccn1`, for which the manual score was 1 (active).

For `O=C(NC(=S)Nc1cc([N+](=O)[O-])ccc1Cl)c1ccccc1`, the manual score was 0 (inactive).

As to `Cc1ccc(C(C(=O)NC2CCCC2)N2CCCC(C)C2)cc1` (stereo not given), the manual score is 0 (inactive).

For the molecule `COc1ccc(NC(=O)Nc2ccccc2OC)cc1`, the manual score was 0 (inactive). The figure for `CC(C)(C)NC(=O)C(=O)NNC(=O)COc1ccc(Br)cc1` is 1 (active); for `CN(C)S(=O)(=O)N(CC(=O)Nc1ccc2ccccc2c1)c1ccccc1` it is 0 (inactive); for `CCCCn1c(SCC(=O)Nc2ccc(OC)cc2)nc2ccc(N3CCOCC3)cc2c1=O` it is 0 (inactive). Regarding `CN1C(=O)c2oc3ccccc3c(=O)c2C1c1ccccn1` (stereo not given), the manual score was 0 (inactive). In the case of `Cn1cccc1-c1nc2ccc(NC(=O)c3cccs3)cc2[nH]1` it was 0 (inactive). In the case of `COc1ccc(NC(=S)Nc2ccc(OCc3ccccc3)cc2)cc1OC` it was 0 (inactive). The figure for `O=C(Nc1nncs1)c1ccccc1NS(=O)(=O)c1cccs1` is 0 (inactive); for `COc1ccc(OC)c(-c2c3cc(O)c(=O)cc-3oc3cc(O)c(O)cc23)c1` it is 0 (inactive); for `CCOC(=O)N1CCN(C(=O)CSc2nc3c(c(=O)n2-c2ccccc2OC)SCC3)CC1` it is -1 (active). Consider `COc1ccc(NC2=Nc3cccc4cccc2c34)cc1OC`, for which the manual score is 0 (inactive). In the case of `CCOC(=O)c1cccc(NC(=O)CSc2nnc(C3CCCCC3)n2C)c1` it was -1 (active); in that of `CCOc1cc(C)nc(N2CCN(C3CCCCC3)CC2)n1`, 0 (inactive).

In the case of `Cc1cccc(NC(=S)NC(=O)CCc2ccccc2)c1`, the manual score is 1 (active). In the case of `COc1cc(NC(=O)CSc2nccc(C)n2)c(C)cc1[N+](=O)[O-]` it was 0 (inactive); in that of `Cn1c(CNc2nc3ccccc3n2CCN2CCCCC2)nc2ccccc21`, 0 (inactive). The figure for `COc1cccc(NC(=S)N/N=C2/CCCCc3ccccc32)c1` is 1 (active); for `CCc1nnc(NS(=O)(=O)c2ccc(NC(=S)NC(=O)c3ccccc3)cc2)s1` it is 0 (inactive). In the case of `O=c1c(-c2ccc(Cl)cc2)[n+]([O-])c2ccccc2n1O` it was 1 (active); in that of `CCCC(=O)Nc1ccc(NC(=O)C23CC4CC(CC(C4)C2)C3)cn1`, 0 (inactive); in that of `CC(=O)Nc1ccc(Oc2ncccn2)cc1`, 0 (inactive).

Turning to `CCOC(=O)C1=C(NC(=S)NC(=O)c2ccccc2)c2ccccc2CC1C(C)C` (stereo not given), the manual score was 0 (inactive). With `Cc1ccc(C(=O)N/N=C(/CC(=O)c2cccs2)C(F)(F)F)cc1`, the manual score was 1 (active). The figure for `Cc1ccc(OCC(=O)NNC(=O)C(=O)NC(C)(C)C)cc1` is 1 (active). With `O=C(NC(=S)Nc1nc2ccccc2s1)c1ccco1`, the manual score was 1 (active). The figure for `CCc1ccc2c(c1)C1(NN=C(c3cccc4ccccc34)S1)C(=O)N2` (stereo not given) is 0 (inactive). With `O=C(Nc1ccc(F)cc1)c1cccnc1N1CCOCC1`, the manual score was 0 (inactive).

For `N#CC(C#N)=C1C=C2C=C(N3CCCCCC3)CCC2CC1` (stereo not given), the manual score is 3 (inactive). Take `CCCC1=C(C(=O)OCC)C(c2ccc(F)cc2)n2ncnc2N1` (stereo not given): the manual score is -0.5 (inactive).

In the case of `Cc1ccc(C)c(-n2nnnc2SCC(=O)Nc2cccc(-c3nnc4n3CCCCC4)c2)c1`, the manual score was 3 (inactive).

As for `COCCCNCCCOc1ccc(Cl)cc1Br`, the manual score is 0 (inactive). Regarding `CCN(CC)C(=O)CSc1ncnc2sc(-c3ccccc3)cc12`, the manual score was 0.5 (inactive). The figure for `O=C(O)C1C2C=CC(C2)C1C(=O)NCCc1cccc(Cl)c1` (stereo not given) is 0 (inactive); for `Cn1c(-c2ccc(-c3ccccc3)cc2)c[nH]c1=S` it is 0 (inactive); for `Cc1cccc(OCC(O)CN2C(C)(C)CC(O)CC2(C)C)c1` (stereo not given) it is 0 (inactive).

For the molecule `S=C(NCc1ccco1)N/N=C/c1ccc(Cl)cc1`, the manual score is 1 (active). The figure for `CS(=O)(=O)c1ccc2nc(NC(=O)Nc3ccc(Cl)c(Cl)c3)sc2c1` is 0 (inactive). For the molecule `O=C(CC(=O)Nc1ccccn1)Nc1ccccn1`, the manual score is 0 (inactive). As for `O=C(Nc1nc(=O)c2ccccc2s1)c1ccc(Cl)cc1`, the manual score is 1 (active). The figure for `C=CCn1c(O)c(N=NC(=O)OC(C)(C)C)c2ccccc21` is 1 (active); for `N#CC1=C(N)SC(N)=C(C#N)C1CCc1ccccc1` it is 0 (inactive). The figure for `CCOc1ccc(OCCSc2nc3ccccc3[nH]2)cc1` is 0 (inactive). For `CCCCn1c(SCC(N)=O)nc2c(sc3ccccc32)c1=O`, the manual score was 1 (active). Consider `O=C(NC(=S)Nc1ccc2c(c1)OCCO2)c1ccccc1`, for which the manual score is 1 (active). In the case of `Cc1ccc(/C=N/n2c(-c3cccs3)n[nH]c2=S)cc1` it was 1 (active); in that of `O=C(CN1C(=O)c2cccc3cccc(c23)C1=O)N1CCN(c2ccccn2)CC1`, 3 (inactive); in that of `O=C(NC(=S)NCCc1ccccc1)c1ccccc1`, 1 (active).

Take `CC1=C(n2nnc3ccccc32)C(c2ccccc2)C(C#N)=C(N)O1` (stereo not given): the manual score was 0 (inactive). In the case of `CCOc1cc(/C=N/NC(=O)CNc2cccc(C)c2)ccc1OC(=O)c1ccccc1` it was 0 (inactive); in that of `Clc1ccc2c(c1)C(N1CCNCC1)Cc1ccccc1S2` (stereo not given), 0 (inactive); in that of `CO/N=C(\Cn1ncc(N2CCCC2)c(Br)c1=O)c1ccc(Cl)cc1`, 0 (inactive). `CN=c1scc(-c2cccs2)n1/N=C/c1ccc(O)c(O)c1O`: the manual score is 0 (inactive).

As to `NC(=O)Nc1cccc2ccccc12`, the manual score was 0 (inactive). `O=C(O)CC/C(=C\c1cc([N+](=O)[O-])ccc1Cl)c1nc2ccccc2s1`: the manual score is -1 (active). The figure for `Cc1cccc(OCC(=O)NC(=S)N2CCCc3ccccc32)c1` is 1 (active).
